Measurements: PubChem BioAssay (NCATS)
Records with an inconclusive call do not appear. Where a call stands in place of a potency, no number is given. Active and inactive are the calls of the source. Calls come from the whole dose curve; as a rule, active = well fitted curve in the direction sought with a large enough effect; inconclusive = small, poorly fitted or top-dose-only effect, or another doubt; inactive = no such curve, though single readings can be large; an effect the other way counts as inactive or inconclusive.

Tests used:
[1] = Quantitative High-Throughput drug screen in 47 multiple myeloma cell lines against the NCATS MIPE library collection: JIM3_ECACC cell viability assay (AID 1918963; note: nearly all actives have a fitted effect of over 35% in size)
Outline: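 Viability readout: CellTiter-Glo luminescence following 5 min room-temperature incubation with reagent. Prior exposure: 48 h, 37C, humidified 5% CO2, 500 cells per well.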

[2] = Quantitative High-Throughput drug screen in 47 multiple myeloma cell lines against the NCATS MIPE library collection: INA6_PLB cell viability assay (AID 1918965; note: nearly all actives have a fitted effect of over 55% in size; note: potency is the fitted concentration of half-maximal effect)
Outline: (§1)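 Approved and investigational drugs from MIPE 4.0 were added by pin tool to 500 cells per well. After 48 hours at 37C, ATP-based CellTiter-Glo luminescence indicated remaining viability.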

[3] = Quantitative High-Throughput drug screen in 47 multiple myeloma cell lines against the NCATS MIPE library collection: KMS27_JCRB cell viability assay (AID 1918970); note: nearly all actives have a fitted effect of over 30% in size; note: potency is the fitted concentration of half-maximal effect
Outline: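 Luminescent ATP read-out (CellTiter-Glo, 5 min at room temperature) after 48 h compound exposure of 500 KMS27_JCRB cells per well; DMSO wells define full viability and media-only wells zero.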

[4] = Quantitative High-Throughput drug screen in 47 multiple myeloma cell lines against the NCATS MIPE library collection: KMS12PE_JCRB cell viability assay (AID 1918972); note: nearly all actives have a fitted effect of over 30% in size; note: potency is the fitted concentration of half-maximal effect; for viability: series mostly up to about 46 µM
Outline: as §1

[5] = Quantitative High-Throughput drug screen in 47 multiple myeloma cell lines against the NCATS MIPE library collection: KMS20_JCRB cell viability assay (AID 1918973); note: nearly all actives have a fitted effect of over 45% in size; note: potency is the fitted concentration of half-maximal effect
Outline: as §1

[6] = Quantitative High-Throughput drug screen in 47 multiple myeloma cell lines against the NCATS MIPE library collection: MOLP8_DSMZ cell viability assay (AID 1918977); note: nearly all actives have a fitted effect of over 45% in size; note: potency is the fitted concentration of half-maximal effect
Outline: (§2)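 MIPE 4.0 approved/investigational drugs; 500 cells/well; 48 h 37 °C humidified 5% CO2; CTG luminescence readout; DMSO = 100%, media = 0% viability.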

[7] = Quantitative High-Throughput drug screen in 47 multiple myeloma cell lines against the NCATS MIPE library collection: NCIH929_DSMZ cell viability assay (AID 1918978); note: nearly all actives have a fitted effect of over 35% in size; note: potency is the fitted concentration of half-maximal effect
Outline: as §2

[8] = Quantitative High-Throughput drug screen in 47 multiple myeloma cell lines against the NCATS MIPE library collection: OCIMY1_PLB cell viability assay (AID 1918979); note: series mostly up to about 46 µM; nearly all actives have a fitted effect of over 35% in size
Outline: as §2

[9] = Quantitative High-Throughput drug screen in 47 multiple myeloma cell lines against the NCATS MIPE library collection: MM1S_ATCC cell viability assay (AID 1918980); note: potency is the fitted concentration of half-maximal effect; nearly all actives have a fitted effect of over 45% in size
Outline: as §2

[10] = Quantitative High-Throughput drug screen in 47 multiple myeloma cell lines against the NCATS MIPE library collection: KMM1_JCRB cell viability assay (AID 1918960); note: potency is the fitted concentration of half-maximal effect; nearly all actives have a fitted effect of over 30% in size
Outline: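 ATP readout (CellTiter-Glo), 48 h drug incubation, 37 °C/5% CO2, 500 cells per well; normalisation to DMSO (100%) and media-only (0%) controls.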

[11] = Quantitative High-Throughput drug screen in 47 multiple myeloma cell lines against the NCATS MIPE library collection: Karpas25_ECACC cell viability assay (AID 1918968; note: nearly all actives have a fitted effect of over 35% in size; note: potency is the fitted concentration of half-maximal effect)
Outline: as §1

[12] = Quantitative High-Throughput drug screen in 47 multiple myeloma cell lines against the NCATS MIPE library collection: KMS26_JCRB cell viability assay (AID 1918975); note: nearly all actives have a fitted effect of over 45% in size; note: potency is the fitted concentration of half-maximal effect
Outline: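 qHTS of the MIPE 4.0 collection: 500 myeloma cells/well, 48 h drug exposure at 37C in 5% CO2, then CellTiter-Glo for 5 min at room temperature before luminescence reading.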

[13] = Quantitative High-Throughput drug screen in 47 multiple myeloma cell lines against the NCATS MIPE library collection: JJN3_DSMZ cell viability assay (AID 1918966; note: potency is the fitted concentration of half-maximal effect; nearly all actives have a fitted effect of over 50% in size)
Outline: as §1

[14] = Quantitative High-Throughput drug screen in 47 multiple myeloma cell lines against the NCATS MIPE library collection: MMM1_PLB cell viability assay (AID 1918976)
Outline: as §2

Compound	Potency [1]	Potency [2]	Potency [3]	Potency [4]	Potency [5]	Potency [6]	Potency [7]	Potency [8]	Potency [9]	Potency [10]	Potency [11]	Potency [12]	Potency [13]	Potency [14]
Clc1ccccc1C(c1ccccc1)(c1ccccc1)n1cccn1	inactive	inactive	inactive	inactive	inactive	16.6 µM (active)	inactive	inactive	0.469 µM (active)					
O=C(N[C@@H](COc1ccc2[nH]c(=O)[nH]c2c1)c1ccccc1)c1cccn(Cc2ccc(F)c(F)c2)c1=O			20.9 µM (active)	18.7 µM (active)	18.7 µM (active)	inactive			16.6 µM (active)	18.7 µM (active)				
CC(=CCCC1=CCC(C2=CC(=O)OC2O)OC1O)CCC1=C(C)CCCC1(C)C (centres undefined)	inactive		inactive	inactive		inactive		inactive	20.9 µM (active)		inactive	inactive		
CC[C@H]1C=CC=CC[C@@H](C)[C@H](O)[C@@](C)(O)C(=O)[C@@H](C)[C@H](O)[C@@H](C)C(=O)[C@@H](C)[C@H](O)[C@@H](C)C=CC(=O)O[C@@H]2[C@@H](C)[C@H](CC1)O[C@]1(CC[C@H](C)[C@H](C[C@@H](C)O)O1)[C@H]2C		0.0132 µM (active)					0.0296 µM (active)				0.001 µM (active)	10.5 µM (active)	18.7 µM (active)	0.0059 µM (active)
